{"source": "PubChem BioAssay AID696", "about": "(Sanford-Burnham Center for Chemical Genomics, 2007)", "note": "In all, about 96,000 compounds went through this assay and about 1,200 (1.2%) were called active. This excerpt belongs to a sample that is enriched for actives. Unmarked numbers belong to inactive results. Cut-off read from the data, not from the text of the source: active = activation fold above about 2; inactive = the rest."}
{"molecular_target": "Alkaline phosphatase, placental type (Homo sapiens) (UniProt P05187)", "sequence (P05187 whole entry, looked up)": "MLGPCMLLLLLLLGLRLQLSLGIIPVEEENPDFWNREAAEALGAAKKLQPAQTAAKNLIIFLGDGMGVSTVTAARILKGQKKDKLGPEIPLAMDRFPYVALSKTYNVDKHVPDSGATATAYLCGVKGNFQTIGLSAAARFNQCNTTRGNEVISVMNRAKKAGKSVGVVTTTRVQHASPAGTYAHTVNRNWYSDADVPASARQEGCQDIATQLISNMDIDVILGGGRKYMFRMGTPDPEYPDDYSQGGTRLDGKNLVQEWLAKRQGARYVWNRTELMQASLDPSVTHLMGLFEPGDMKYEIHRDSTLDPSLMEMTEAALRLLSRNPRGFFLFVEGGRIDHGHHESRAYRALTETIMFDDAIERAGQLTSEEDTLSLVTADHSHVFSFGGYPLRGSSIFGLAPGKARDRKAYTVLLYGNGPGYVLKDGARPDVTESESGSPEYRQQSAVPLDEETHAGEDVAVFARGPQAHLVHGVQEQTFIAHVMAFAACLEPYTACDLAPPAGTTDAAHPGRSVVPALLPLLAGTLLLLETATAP", "assay": "activation of human placental alkaline phosphatase – biochemical, luminescence, HTS (AID 696)", "settings": "purified PLAP enzyme, luminescent substrate read-out; at 20 µM; hits give high values"}
{"smiles": "CCN(C(=O)CSc1ncn[nH]1)c1cccc2ccccc12", "activation fold": "2.3 (active)"}
{"smiles": "O=S(=O)(NC1CCCCC1)c1ccc(F)c2ccccc12", "activation fold": 0.7}
{"smiles": "Cn1c(-c2sc3cc(C(F)(F)F)cnc3c2-c2ccccc2)n[nH]c1=S", "activation fold": "2.6 (active)"}
{"smiles": "O=C1C=C(c2ccc(Cl)cc2)C(=O)N1Nc1ccccc1", "activation fold": 0.9}
{"smiles": "O=C(Nc1cccc2ccccc12)N1CCN(Cc2ccc3c(c2)OCO3)CC1", "activation fold": "2.1 (active)"}
{"smiles": "Cn1c(Cc2cccc3ccccc23)nnc1SCC(=O)N1CCN(c2cccc(Cl)c2)CC1", "activation fold": 1.5}
{"smiles": "Cc1cccc(N2C(=O)C3C(c4ccccc4)OC4(C(=O)c5ccccc5C4=O)C3C2=O)c1", "note": "(stereo not given)", "activation fold": 1.2}
{"smiles": "O=C(NCCCCCCCCCNC(=O)C(F)(F)F)C(F)(F)F", "activation fold": 0.9}
{"smiles": "Cc1ccc(NC(=O)C(C)c2cccc(C(=O)c3ccccc3)c2)cc1", "note": "(stereo not given)", "activation fold": 0.7}
{"smiles": "COc1ccc(C2=NOC3(CC(=O)N(c4ccc(C)cc4)C3=O)C2)cc1", "note": "(stereo not given)", "activation fold": 1.2}
{"smiles": "CCCC(=O)Nc1cc(OCC)c(NC(=O)NC2CCCCC2)cc1OCC", "activation fold": 0.9}
{"smiles": "Cc1csc(OCC(=O)Nc2ccc(C)c(C)c2)n1", "activation fold": 1.2}
{"smiles": "COc1cccc(N2C(=O)CC(N3CCN(S(=O)(=O)c4ccccc4)CC3)C2=O)c1", "note": "(stereo not given)", "activation fold": 1.4}
{"smiles": "O=c1cc(N2CCN(Cc3ccccc3)CC2)c(-c2ccccc2)n[nH]1", "activation fold": 1}
{"smiles": "Cc1occc1C(=O)Nc1nnc(C2CCCCC2)s1", "activation fold": 1}
{"smiles": "CCN(CC)C(=O)CSC1c2ccccc2C(=O)N1c1ccccc1", "note": "(stereo not given)", "activation fold": 1.1}
{"smiles": "COc1ccc(C(=O)NC(=S)NNC(=O)CCc2ccccc2)cc1", "activation fold": 1}
{"smiles": "CCOC(=O)Cc1csc(NC(NC(=O)OCC)(C(F)(F)F)C(F)(F)F)n1", "activation fold": 0.9}
{"smiles": "C1=C(CCNc2ncnc3c2cnn3-c2ccccc2)CCCC1", "activation fold": 0.7}
{"smiles": "COc1ccc(C)cc1S(=O)(=O)NCCc1ccccc1", "activation fold": 0.8}
{"smiles": "Nc1nc(SCCOc2ccccc2)n[nH]1", "activation fold": "2 (active)"}
{"smiles": "CC1CC(c2ccccc2)n2nc(NC(=O)c3cccs3)nc2N1", "note": "(stereo not given)", "activation fold": "2.1 (active)"}
{"smiles": "CCCCCCNCCn1cnc2c(N)ncnc21", "activation fold": 0.9}
{"smiles": "O=C(Nc1nnc(CCOCCOCCc2nnc(NC(=O)c3ccco3)s2)s1)c1ccco1", "activation fold": "2 (active)"}
{"smiles": "O=C(Nc1nnc(SCc2ccc(Cl)cc2Cl)s1)C1COc2ccccc2O1", "note": "(stereo not given)", "activation fold": 1.1}
{"smiles": "COc1ccc2c(CC(=O)Nc3nnc(C4CC4)s3)coc2c1", "activation fold": 0.9}
{"smiles": "CC(=O)NS(=O)(=O)c1ccc(NC(=S)NC(=O)C(C)(C)C)cc1", "activation fold": 1.1}
{"smiles": "COc1ccc(C(=O)NNC(=O)c2cnccn2)cc1[N+](=O)[O-]", "activation fold": "2.8 (active)"}
{"smiles": "Cc1occc1C(=O)Nc1nnc(-c2ccncc2)s1", "activation fold": 1}
{"smiles": "CC1(C)CC(=O)C2=C(C1)N=C1SCCC(=O)N1C2c1ccc(C(F)(F)F)cc1", "note": "(stereo not given)", "activation fold": 1.2}
{"smiles": "Cc1cccc(NC(=S)Nc2ccc(Br)cc2)c1", "activation fold": 1.2}
{"smiles": "O=C(c1cccs1)N1CCN(Cc2ccc3c(c2)OCO3)CC1", "activation fold": 1.2}
{"smiles": "COc1cccc2sc(Nc3nc(C)c(C(C)=O)s3)nc12", "activation fold": "2.4 (active)"}
{"smiles": "Cc1ccc(C(=O)Nc2c(C#N)c(C)c(C)n2Cc2ccccc2)cc1", "activation fold": 0.9}
{"smiles": "COc1ccc(NC(C)=O)cc1NC(=O)CN1CCN(c2ccccn2)CC1", "activation fold": 1}
{"smiles": "CCOC(=O)c1c(NC(=O)CCl)sc(C(=O)N(CC)CC)c1C", "activation fold": 1.7}
{"smiles": "COc1ccc(OCC(=O)NNC(=O)c2ccc(-c3ccccc3)cc2)cc1", "activation fold": 1.5}
{"smiles": "O=C(Nc1cc(C(F)(F)F)ccc1Cl)c1cc2nc3c(c(C(F)(F)F)n2n1)CCCC3", "activation fold": 1.6}
{"smiles": "CCC(C)(C)c1ccc(Oc2ccc(NC(=O)COC(=O)C3=COCCO3)cc2)cc1", "activation fold": "2.9 (active)"}
{"smiles": "Cc1ccc(SC(=O)COc2ccc(C)c(C)c2)cc1", "activation fold": 1}
{"smiles": "O=C(c1cccnc1NCc1ccccc1)N1CCOCC1", "activation fold": 0.9}
{"smiles": "O=C(Nc1ccc2ccccc2c1)Nc1ccc2snnc2c1", "activation fold": 0.9}
{"smiles": "CO/N=C(/CS(=O)(=O)c1ccc(Br)cc1)c1ccc(OC)cc1", "activation fold": 1.6}
{"smiles": "Cc1nc2nc(C)c(CCC(=O)N3CCN(c4ccccc4)CC3)c(C)n2n1", "activation fold": 0.8}
{"smiles": "Cc1[nH]c(=O)c(C(=O)/C=C/c2ccccc2)c2c1CCCC2", "activation fold": 1.2}
{"smiles": "CC1=NN(C(=O)Cc2ccc(C)cc2)C(O)(c2cccnc2)C1", "note": "(stereo not given)", "activation fold": "2.4 (active)"}
{"smiles": "Cc1c(CCO)c(=O)[nH]n1C(=O)c1c(F)cccc1F", "activation fold": 0.9}
{"smiles": "CCCCNc1ccc(C(=O)Nc2cccc(C)n2)cc1[N+](=O)[O-]", "activation fold": 0.9}
{"smiles": "CC(C)(C)N1CC(c2nc3ccccc3n2Cc2ccc(F)cc2)CC1=O", "note": "(stereo not given)", "activation fold": 1.1}
{"smiles": "COC(=O)c1ccccc1NC(=O)CN(Cc1ccc(Cl)cc1)S(C)(=O)=O", "activation fold": 1.5}
{"smiles": "Cn1c(SCC(=O)NC2CCCCC2)nnc1-c1cc2ccccc2o1", "activation fold": 1.1}
{"smiles": "COc1ccccc1C(=O)Nc1nc2nc(-c3ccccc3)cc(=O)n2[nH]1", "activation fold": 1.1}
{"smiles": "CCNc1nc(N)nc(-c2cc(Cl)ccc2OC)n1", "activation fold": 1}
{"smiles": "C[C@H](NC(=O)OC(C)(C)C)c1nnc(SCC(=O)Nc2ccc(Br)cc2)o1", "activation fold": 1.2}
{"smiles": "COc1ccc(C2SCCN2S(=O)(=O)c2ccccc2)cc1OC", "note": "(stereo not given)", "activation fold": 1.3}
{"smiles": "Cc1cc(/C=C2/SC(=O)N(CC(=O)OC(C)C)C2=O)c(C)n1C", "activation fold": 1}
{"smiles": "O=C(O)CSCNC(=O)CC12CC3CC(CC(C3)C1)C2", "activation fold": 1.2}
{"smiles": "CCOc1nnc(C)c2c(C)n(-c3cccc(Cl)c3)nc12", "activation fold": "2.1 (active)"}
{"smiles": "CN(Cc1ccccc1)c1nc2c(c(=O)[nH]c(=O)n2C)n1CCSc1nc2ccccc2[nH]1", "activation fold": "2 (active)"}
{"smiles": "CCN(CC)S(=O)(=O)c1ccc2nc(CSc3nnnn3-c3ccc(O)cc3)[nH]c2c1", "activation fold": "2.7 (active)"}
{"smiles": "O=C(CCCN1C(=O)c2cccc3cccc(c23)C1=O)N1CCN(Cc2ccc3c(c2)OCO3)CC1", "activation fold": 1.6}
{"smiles": "O=C(OCN1C(=O)c2ccccc2C1=O)/C(=C\\c1ccco1)NC(=O)c1ccccc1", "activation fold": 1.1}
{"smiles": "CC(C)c1ccc(Nc2ncccc2C#N)cc1", "activation fold": 0.9}
{"smiles": "O=C(NCCC1=CCCCC1)C1CCN(Cc2cnn(-c3ccccc3)c2-n2cccc2)CC1", "activation fold": "2.3 (active)"}
{"smiles": "O=C(Nc1nnc(C2CC2)s1)c1ccccn1", "activation fold": "2.3 (active)"}
{"smiles": "COC(=O)c1ccc(NC(=O)c2ccco2)cc1", "activation fold": 0.8}
{"smiles": "CN(C)C(CNC(=O)CCCOc1ccccc1)c1ccco1", "note": "(stereo not given)", "activation fold": "2 (active)"}
{"smiles": "Cc1cccc(N2CCN(S(=O)(=O)c3ccc4[nH]c(=O)c(=O)[nH]c4c3)CC2C)c1", "note": "(stereo not given)", "activation fold": "2.2 (active)"}
{"smiles": "C=CCn1c(SCc2c(C)noc2C)nc2sc3c(c2c1=O)CCC(C)C3", "note": "(stereo not given)", "activation fold": 1.4}
{"smiles": "Cc1cccc(N(CC(=O)N2CCOCC2)S(C)(=O)=O)c1", "activation fold": 0.8}
{"smiles": "CCOC(=O)c1[nH]c2ccc(OC)cc2c1NC(=O)N1CCOCC1", "activation fold": 1.1}
{"smiles": "Oc1c(C(c2ccccn2)N2CCOCC2)ccc2cccnc12", "note": "(stereo not given)", "activation fold": "2.2 (active)"}
{"smiles": "CCn1c(Cc2cccs2)nnc1SCC(=O)c1ccc(C)cc1", "activation fold": 1.5}
{"smiles": "COc1ccccc1-c1n[nH]c2c1[C@H](C)CC[C@H]2C(C)C", "activation fold": 1.4}
{"smiles": "COc1ccc(CC(=O)Nc2nc3n(n2)C(c2ccccc2)CC(=O)N3)cc1OC", "note": "(stereo not given)", "activation fold": 1.5}
{"smiles": "O=C(CNC(=O)c1ccccc1)NCC(=O)OCc1ccc(Cl)cc1", "activation fold": 0.9}
{"smiles": "O=C(CN1C(=O)CC(c2ccccc2)=Nc2ccccc21)NC1CCCCC1", "activation fold": 1}
{"smiles": "O=P(O)(CP(=O)(c1ccccc1)c1ccccc1)c1ccccc1O", "activation fold": 1}
{"smiles": "CN(C)Cc1ccccc1C1(O)c2ccccc2CSc2ccccc21", "note": "(stereo not given)", "activation fold": 1.1}
{"smiles": "CCC1Oc2ccc(Cl)cc2N(CC(=O)O)C1=O", "note": "(stereo not given)", "activation fold": 1}
{"smiles": "COc1cc2c(cc1OC)C(C(=O)NCc1ccco1)C1c3ccccc3CCN1C2=O", "note": "(stereo not given)", "activation fold": 1.2}
{"smiles": "O=C(NCCCN1CCOCC1)c1cc2c(s1)CCC2", "activation fold": 1.3}
{"smiles": "CCOC(=O)C1=NNC2(c3ccc(Cl)cc3)C(=O)N(c3cc(C)cc(C)c3)C(=O)C12", "note": "(stereo not given)", "activation fold": 1.1}
{"smiles": "O=C(Nc1cccc(Cl)c1)Nc1nnc(-c2ccccc2)o1", "activation fold": 1.1}
{"smiles": "CCOc1ccccc1Oc1cn[nH]c1-c1ccc(OC)cc1O", "activation fold": "2.8 (active)"}
{"smiles": "COc1ccc(CCNc2ncnc3nc[nH]c23)cc1OC", "activation fold": 1.8}
{"smiles": "Cc1ccc(/C=N\\n2c(-c3ccccc3)n[nH]c2=S)s1", "activation fold": 1.3}
{"smiles": "Cc1ccc(NC(=O)N2CCC(O)(c3cccnc3)CC2)cc1", "activation fold": 0.9}
{"smiles": "COc1ccc(S(=O)(=O)Nc2ccc3oc(C)c(C(C)=O)c3c2)cc1", "activation fold": 1.3}
{"smiles": "Clc1ccc(-c2nnc(-c3ccccc3)nc2N2CCSCC2)cc1", "activation fold": 1.4}
{"smiles": "O=C(Nc1ccc2c(c1)OCCO2)c1ccc(Cl)c(S(=O)(=O)N2CCCCC2)c1", "activation fold": 1.7}
{"smiles": "COC(=O)c1ccc(CSc2nnc(NC(C)C)s2)cc1", "activation fold": 0.9}
{"smiles": "COc1ccc(CCNC(=O)COC(=O)c2ccc[nH]c2=O)cc1", "activation fold": 1}
{"smiles": "CCOC(=O)c1nn(-c2cccc(C)c2)cc1C(=O)c1ccccc1", "activation fold": 1.8}
{"smiles": "CC(=O)Nc1ccc(NC(=O)CSCc2cnn(-c3ccccc3)c2-n2cccc2)cc1", "activation fold": 1.3}
{"smiles": "O=C(CSCc1ccccc1)N1CCc2ccccc21", "activation fold": 0.7}
{"smiles": "COc1cc(OC)c(C(=O)NC2CCCCCC2)cc1OC", "activation fold": 1.7}
{"smiles": "C/C(=N\\NC(=O)Cc1ccc(Cl)cc1)c1ccccn1", "activation fold": 1.8}
{"smiles": "COC(=O)CSc1snnc1-c1ccc(Cl)c(Cl)c1", "activation fold": 1}
{"smiles": "Oc1c(C(c2cccs2)N2CCN(c3ccc(F)cc3)CC2)sc2ncnn12", "note": "(stereo not given)", "activation fold": "2 (active)"}
